This is a sample that favours compounds with a hit; in the whole collection about 2.4% have one here.
D2 ag-1: HTS Assay for Allosteric Agonists of the Human D2 Dopamine Receptor: Primary Screen for Agonists | D(2) dopamine receptor (Homo sapiens), P14416 | HEK293 T-REx D2 cells, calcium flux agonist mode | activation, % at 2 µM | actives 0.53% (n = 340,000);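 active = activation over 3 SD above normal in the single-dose calcium agonist read, cut at about 30% in these data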
Target sequence (P14416 whole entry, looked up): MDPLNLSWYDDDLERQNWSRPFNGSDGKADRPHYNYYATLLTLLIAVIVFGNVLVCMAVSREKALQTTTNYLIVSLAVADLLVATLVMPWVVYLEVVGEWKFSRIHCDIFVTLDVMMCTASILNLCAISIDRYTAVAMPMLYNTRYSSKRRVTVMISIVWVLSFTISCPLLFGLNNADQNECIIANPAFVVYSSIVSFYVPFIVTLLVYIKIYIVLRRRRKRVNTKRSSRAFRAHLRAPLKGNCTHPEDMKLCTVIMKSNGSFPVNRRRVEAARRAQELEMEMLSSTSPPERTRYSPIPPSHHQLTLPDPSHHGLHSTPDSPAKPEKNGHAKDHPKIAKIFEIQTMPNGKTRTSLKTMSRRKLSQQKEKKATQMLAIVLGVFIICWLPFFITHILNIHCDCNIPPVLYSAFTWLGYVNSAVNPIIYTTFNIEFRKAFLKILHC
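HEK293 Trex D2 cells, tetracycline-induced, o/n 30 C 5% CO2; no-wash Ca dye, RT 30–90 min; 10-cycle baseline, 23 nl cpd added, kinetic Ca read 180 s; agonist hits = positive Ca response.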
D2 antagonist: HTS Assay for Allosteric Antagonists of the Human D2 Dopamine Receptor: Primary Screen for Antagonists. D(2) dopamine receptor (Homo sapiens), P14416. HEK293 TREx D2 cells, calcium flux, dopamine EC80. inhibition, % at 10 µM. actives 2% (n = 340,000). AID 485344, 2010; in the data active = inhibition above about 30%; inactive = below that, where a call was filed
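Dopamine at EC80 is the agonist stimulus; test compounds precede it by 180 s. Calcium flux read kinetically in a force-coupled, inducible HEK293 T-REx D2 cell line.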
D2 ag-2: Beta-Arrestin HTS for Positive Allosteric Modulators of the Human D2 Dopamine Receptor: Agonists; D(2) dopamine receptor (Homo sapiens), P14416; DiscoveRx PathHunter D2 beta-arrestin, luminescence, 90 min; 100% = 57 uM dopamine signal; activation, % (concentration not given with the values); actives 0.084% (n = 360,000); in the data active = activation above about 40%
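Agonist mode: compounds alone added to overnight-plated D2 PathHunter cells for 90 min at 37 C, with 57 uM final dopamine (EC100) defining full response. Beta-arrestin recruitment detected by chemiluminescent reagent, read after 1 h at ambient temperature.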
D2 PAM-1: HTS Assay for Positive Allosteric Modulators of the Human D2 Dopamine Receptor: Primary Screen for Potentiators; potentiation, % at 10 µM; HEK293 T-REx D2, calcium flux, EC20 dopamine potentiation; actives 0.34% (n = 340,000);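 active = potentiation over 3 SD above the plate norm, cut at about 30% in these data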
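Calcium flux readout, no-wash dye, 1 read/s. Inducible HEK293 Trex D2 line, overnight 30 C. Compound alone 180 s (agonist flags), then EC20 dopamine, another 180 s to score potentiation.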
D2 PAM-2: Beta-Arrestin HTS for Positive Allosteric Modulators of the Human D2 Dopamine Receptor: Potentiators; D(2) dopamine receptor (Homo sapiens), P14416; DiscoveRx D2 beta-arrestin cells, luminescence, 90 min; 100% = 57 uM dopamine signal; potentiation, % (concentration not given with the values); actives 0.23% (n = 360,000); AID 624464, 2012; in the data active = potentiation above about 50%
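PathHunter D2 cells, attached overnight at 37 deg C, received compound in DMSO plus dopamine at EC20 (50 nM final) for 90 min at 37 deg C. Beta-arrestin recruitment was read as luminescence after 1 h with detection reagent at ambient temperature.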
Large screens that a line does not name were inactive.

CN(C)CCN1CCN(C2CN(CCc3ccccc3)S(=O)(=O)C2)CC1 (stereo unspecified)	none (no result: D2 ag-1, D2 antagonist, D2 PAM-1)
COC(=O)c1sccc1S(=O)(=O)N(CC(=O)NCc1ccccc1)c1ccc(C)c(C)c1	none (no result: D2 antagonist, D2 ag-2, D2 PAM-2)
O=[N+]([O-])c1ccc(/C=N/NC(=S)Nc2ccc(Cl)cc2Cl)s1	D2 antagonist 45
CC(Sc1ccccc1F)C(=O)Nc1ccc2c(c1)OCCO2 (stereo unspecified)	none (no result: D2 ag-1, D2 antagonist, D2 PAM-1)
CC1CCCCN1C(=O)NC12CC3CC(CC(C3)C1)C2 (stereo unspecified)	D2 antagonist 34
CN1/C(=C\C(=O)C(F)F)C(C)(C)c2ccccc21	D2 antagonist 47
Cc1ccc(NC2=C/C(=N/S(=O)(=O)c3cccs3)c3ccccc3C2=O)cc1	D2 PAM-2 58
O=C(Nc1cc(C(F)(F)F)ccc1-n1cncn1)c1ccc(F)cc1Cl	D2 antagonist 35
O=C(CCCCCn1c(=O)[nH]c2ccsc2c1=O)N1CCN(C2CCCCC2)CC1	D2 antagonist 53
CCN(c1ccccc1)S(=O)(=O)c1cc(NC(=O)CN2CCN(C)CC2)ccc1Cl	none (no result: D2 ag-1, D2 antagonist, D2 PAM-1)
CCCN(CC(=O)Nc1ccccc1OC)C(=O)CCNC(=O)c1ccccc1OC	none
CSCCC(NC(=O)COc1ccccc1)C(=O)N1CC(C)CC(C)C1 (stereo unspecified)	none
COc1ccc2c(c1)c1c(c(=O)n(-c3ccccc3C)c(=O)n1CC(=O)N1CCCC1)n2C	none (no result: D2 antagonist, D2 ag-2, D2 PAM-2)
CN(C)C1(CNC(=O)c2cccc(S(=O)(=O)NCc3ccccc3)c2)CCCCC1	D2 antagonist 45
Cc1cc(C)c(C)c(OCCNCc2ccccc2)c1	D2 antagonist 75
CCCCN(C)CCCNC(=O)c1cn(C)c2ccc(S(=O)(=O)N(C)C3CCCCC3)cc2c1=O	D2 antagonist 34.2
CCCCN1CCC(COC(=O)c2cc(Cl)c(N)c3c2OCCO3)CC1	D2 antagonist 64
CC(C)NC(=O)c1ccc(C2SCC(=O)N2Cc2ccccc2)cc1 (stereo unspecified)	D2 antagonist 50.3
COc1ccnc(Oc2ccc(F)cc2)c1C(=O)N/C=N/OCc1cccc(F)c1	none
O=C(COc1ccccc1F)OCc1cc(=O)n2nc(C3CC3)sc2n1	none (no result: D2 ag-1, D2 antagonist, D2 ag-2, D2 PAM-2)
O=C1CC(N2CCC(c3nc4ccccc4s3)CC2)C(=O)N1 (stereo unspecified)	D2 antagonist 33 (no result: D2 PAM-1)
COc1ccccc1-[n+]1c(C)cc(/C=C2\Sc3ccccc3N2C)cc1C	D2 ag-1 89
Cc1sc2ncn(CC(=O)Nc3ccc(F)cc3F)c(=O)c2c1S(=O)(=O)N1CCC(C)CC1	none (no result: D2 antagonist, D2 ag-2, D2 PAM-2)
COc1cccc(C(C(=O)NC2CCCC2)N(CCC(C)C)C(=O)CCC(=O)Nc2cc(C)on2)c1 (stereo unspecified)	none
CCc1nnc(NS(=O)(=O)c2ccc(NC(=O)c3cccc(OC)c3)cc2)s1	none
Nc1c(N(CCC2=CCCCC2)C(=O)COc2ccc(F)cc2)c(=O)[nH]c(=O)n1Cc1ccccc1	none
COc1cc(OC)cc(-c2noc(-c3csc([C@@H]4C[C@H](O)[C@@H](CO)O4)n3)n2)c1	none (no result: D2 ag-1, D2 antagonist, D2 PAM-1)
COCC(=O)N1CCN(c2cccc(Cl)c2)CC1	none
Cc1c(C)n(C(=O)CN2CCC(C(N)=O)CC2)c2ccccc12	D2 antagonist 36.3
Cc1ccc(C)c(N2CCN(CC3CCCCC3)CC2)c1	D2 antagonist 62
COc1cc(F)ccc1-c1csc(C(NC(C)=O)c2ccccc2)n1 (stereo unspecified)	none (no result: D2 ag-1, D2 antagonist, D2 PAM-1)
COc1ccc(CCNC(=O)c2c(C)nn(-c3ccc(F)cc3)c2-n2cccc2)c(OC)c1OC	none (no result: D2 antagonist, D2 ag-2, D2 PAM-2)
CN(C)c1ccc(N/C=C/C(=O)C(C)(C)C)cc1	D2 PAM-2 65.9

Screening data (PubChem)
